Measured values taken from PubChem BioAssay (NCATS).
Records with an inconclusive call do not appear. Values without a mark were called inactive. Active and inactive are the calls of the source. Calls follow the shape of the dose curve; as a rule, active = well fitted inhibition curve with a large enough effect; inconclusive = small, poorly fitted or top-dose-only effect; inactive = no such curve, though single readings can be large or run the other way.

Tested on: Zika virus NS2B-NS3 protease (unlinked complex)
Test: Primary screen GU Rhodamine qHTS for Zika virus inhibitors: Unlinked NS2B-NS3 protease assay (AID 1347159); also: nearly all actives have a fitted effect of over 60% in size
Conditions: Recombinant ZIKV NS2B-NS3 protease, Rhodamine110 substrate fluorescence; series mostly up to 107 µM; activity change, negative = inhibition: at the top concentration
From the text: Avindra Nath, Ph.D., National Institute of Neurological Disorders and Stroke (NINDS), Bethesda, MD
Radhakrishnan Padmanabhan, Ph.D., Georgetown University (GU), Washington D.C.
Zika Virus causes congenital defects, including microcephaly and is associated with Guillain-Barre syndrome, eningoencephalitis and myelitis in infected adult. […] Using a target-based approach, we hope to establish a screening paradigm to uncover novel, cell-active NS2B-NS3 protease (Zika Virus) specific inhibitors from NCATS' collection of small molecules using qHTS.
Four assay panel was created to identify potential Zika Virus inhibitors. Namely, (1) GU unlinked NS2B-NS3 AMC tagged protease qHTS, (2) GU unlinked NS2B-NS3 Rhodamine tagged protease qHTS, (3) NINDS linked NS2B-NS3 AMC tagged protease qHTS, (4) NINDS linked NS2B-NS3 Rhodamine tagged protease qHTS. Active compounds were re-acquired and re-screened to confirm inhibition. Inhibitors were further screened against various confirmatory and counterscreens in dose response format.
Early Translation Branch (ETB)
National Center for Advancing Translational Sciences (NCATS), Rockville, MD
National Institute of Health (NIH), Bethesda, Maryland
Padmanabhan lab provided the NS2B hydrophilic domain and NS3 protease domain in a noncovalent complex used for the unlinked assay. Control compound aprotinin is obtained from Thermo Scientific (#78432; Waltham, Massachusetts). Rhodamine110 substrate ([N-Cbz]-Nle-Lys-Arg-Arg-Rhod110-Arg-Arg-Lys-Nle-[N-Cbz]) was purchased from either Genscript or Bachem.
1536-well Protease (Rhodamine110 Substrate) Assay:
Briefly, 3 microL of enzyme (25 nM final concentration), in assay buffer (10 mM Tris-HCl pH 8.0 with 0.01% Tween 20) were dispensed into a 1,536-well solid-bottom black plate (Greiner Bio One, Monroe, NC). Twenty-three nL of compounds (final concentration range 7.28 nM to 114 microM) or control Aprotinin (final concentration range 3.47 nM to 114 microM) were transferred via Wako Pin-tool (Wako Automation, Richmond, VA). Samples were incubated (room temperature, protected from light) for 15 minutes followed by a 1 microL Rhodamine110 substrate addition (1.5 microM final concentration). Plates were then immediately read on a ViewLux High-throughput CCD imager (PerkinElmer, Waltham, MA) equipped with FITC fluorescence optics (480(20) nm excitation, 540(25) nm emission), then incubated (room temperature, protected from light) for 15 minutes (~15% conversion). The change in fluorescence intensity over the 15-minute reaction period was normalized against no-inhibitor and no-enzyme controls and the resulting percent inhibition data were fitted to a 4-parameter Hill equation. Aprotinin was used as intraplate control.
% is scaled to controls: 0 for no effect and ±100 for the full control effect; potency is read from the fitted curve at half-maximal effect.

| SMILES | activity change, negative = inhibition | Potency |
| --- | --- | --- |
| COc1cc(N2CCN(C(C)=O)CC2)ccc1Nc1ncc(Cl)c(Nc2ccc(N3CCN(C(C)=O)CC3)cc2OC)n1 | 50.4% | – |
| CC(CCC1(O)OC2CC3C4CC=C5CC(O[C@@H]6O[C@H](CO)[C@@H](O[C@@H]7O[C@H](CO)[C@@H](O)[C@H](O)[C@H]7O)[C@H](O)[C@H]6O[C@@H]6O[C@@H](C)[C@H](O)[C@@H](O)[C@H]6O)CCC5(C)C4CCC3(C)C2C1C)CO[C@@H]1O[C@H](CO)[C@@H](O)[C@H](O)[C@H]1O (stereo not given in full) | 1.68% [at 32.5 µM] | – |
| CN[C@@H]1[C@@H](O)[C@@H](O[C@@H]2[C@@H](O)[C@H](O[C@H]3O[C@@H]([C@@H](C)NC)CC[C@H]3N)[C@@H](N)C[C@H]2N)OC[C@]1(C)O | 40.1% | – |
| N#CCC(C1CCCC1)n1cc(-c2ncnc3[nH]ccc23)cn1 (stereo not given) | 1.06% | – |
| COc1ccc2c(c1)CN(C(=O)CCN1CCC(Cc3ccccc3)CC1)CCS2 | -0.93% [at 57.1 µM] | – |
| COC(=O)/C=C/C(=O)N(O)CCCCNCc1ccc(COC(=O)Nc2cccc3ccccc23)cc1 | 4.15% | – |
| CCC[C@@H](NC(=O)N1C(=O)C(CC)(CC)[C@@H]1Oc1ccc(C(=O)N2CCN(C)CC2)cc1)c1ccc2c(c1)OCO2 | 11.5% | – |
| C=CC(=O)Nc1cccc(Nc2nc(Nc3ccc(Oc4ccnc(C(=O)NC)c4)cc3)ncc2F)c1 | 45.6% | – |
| Cc1cc(CN)cc(C)c1NC(=O)c1ccc(-c2cc(Cl)ccc2Cl)o1 | 162% | – |
| Cc1ccc(CCCO)c(NCc2ccc3nc(NCCCN4CCOCC4)n(Cc4nc(C)ccc4O)c3c2)c1 | 68.9% | – |
| COc1c(N2CC3CCCNC3C2)c(F)cc2c(=O)c(C(=O)O)cn(C3CC3)c12 (stereo not given) | 10.3% | – |
| CCCCC(=O)N(Cc1ccc(-c2ccccc2-c2nn[nH]n2)cc1)C(C(=O)O)C(C)C (stereo not given) | 10.9% | – |
| Cn1c(NC[C@@H](N)Cc2ccccc2)nc(-c2ccncc2)c(-c2ccc3ccccc3c2)c1=O | 129% | – |
| CN(CCCNC(=O)c1ccc2nc3c(c(Cl)c2c1)CCCC3)Cc1ccccc1 | 46.2% | – |
| COCCOCCOc1ccc(C2=N[C@@](C)(C(=O)O)CS2)c(O)c1 | 0% | – |
| Fc1ccccc1CNCc1ccc(-c2ccnc3[nH]ccc23)cc1 | 79.4% | – |
| Cc1cc(C)c(-c2csc(NC(=O)c3ccccc3)n2)c(C)c1 | 60.8% | – |
| CC(C)N(CCCNC(=O)Nc1ccc(C(C)(C)C)cc1)C[C@H]1O[C@@H](n2cc(Br)c3c(N)ncnc32)[C@H](O)[C@@H]1O | 102% | – |
| CCOP(=O)(Cc1ccc(C(=O)Nc2ccc(Br)cc2C#N)cc1)OCC | 0% [at 57.1 µM] | – |
| CC1CCN(c2cc(NC(=O)c3ccccc3)ncn2)CC1 | -1.63% | – |

| SMILES | activity change, negative = inhibition | Potency |
| --- | --- | --- |
| CCOc1cc(CNC2CCCC2)cc(Cl)c1OCc1ccc(Cl)cc1 | 135% | – |
| CO[C@@H]1[C@@H](O[C@H]2O[C@@H](C)[C@H](O[C@@H]3C[C@](C)(O)[C@H](O)[C@@H](C)O3)[C@@H](N(C)C)[C@@H]2O)[C@@H](CC=O)C[C@@H](C)[C@@H](O[C@H]2CC[C@H](N(C)C)[C@H](C)O2)/C=C/C=C/C[C@@H](C)OC(=O)C[C@H]1O | -9.9% | – |
| CCN1CCN(Cc2ccc(-c3cc4c(NC(C)c5ccccc5)ncnc4[nH]3)cc2)CC1 (stereo not given) | 81.6% | – |
| NC(=Nc1ccc(CCNCc2cccc(Cl)c2)cc1)c1cccs1 | 64.5% | – |
| C=C1C(=O)O[C@@H]2[C@H]1[C@H](O)C[C@]1(C)[C@@H](O)CC=C(C)[C@@H]21 | 0.16% | – |
| COc1cc2nc(N3CCN(C)CC3)nc(NC3CCN(Cc4ccccc4)CC3)c2cc1OC | 0% | – |
| CC[C@H]1OC(=O)[C@H](C)[C@@H](O[C@H]2C[C@@](C)(OC)[C@@H](O)[C@H](C)O2)[C@H](C)[C@@H](O[C@@H]2O[C@H](C)C[C@H](N(C)C)[C@H]2O)[C@](C)(O)C[C@@H](C)/C(=N/OCOCCOC)[C@H](C)[C@@H](O)[C@]1(C)O | 0% | – |
| C=C1C(=O)O[C@@H]2C[C@@]3(C)CCC[C@H](C)C3=C[C@H]12 | -6.67% | – |
| Cn1nccc1Nc1nccc(-c2ccn([C@H](CO)c3ccc(Cl)c(F)c3)c(=O)c2)n1 | 2.52% | – |
| N#C[C@@H]1C[C@@H]2C[C@@H]2N1C(=O)[C@@H](N)C12CC3CC(CC(O)(C3)C1)C2 | -18.9% | – |
| C=C1C(=O)O[C@@H]2/C=C(/C)CC3C=C(C[C@H](OC(=O)/C(C)=C\C)[C@@H]12)C(=O)O3 (stereo not given in full) | -19.5% | – |
| CC(C)COc1ccc(CNC(=O)N(Cc2ccc(F)cc2)C2CCN(C)CC2)cc1 | 158% | – |
| CN([C@H]1c2cc(OCCCC(F)(F)F)ccc2OC(C)(C)[C@@H]1O)S(C)(=O)=O | -8.28% | – |
| COc1cc(-c2cc(-c3cccc(O)c3)cnc2N)cc(OC)c1OC | 12.1% | – |
| C=C1[C@@H](C2=CC(=O)OC2)CC[C@@]2(O)[C@@H]1CC1[C@H]2CC[C@@H]2C[C@@H](O[C@H]3O[C@@H](C)[C@@H](O[C@@H]4O[C@H](CO[C@@H]5O[C@H](CO)[C@@H](O)[C@H](O)[C@H]5O)[C@@H](O)[C@H](O)[C@H]4O)[C@H](OC)[C@H]3O)CC[C@]12C (stereo not given in full) | -6.08% [at 32.5 µM] | – |
| CCC(=O)Nc1cccc(Oc2nc(Nc3ccc(N4CCN(C)CC4)cc3OC)ncc2Cl)c1 | 47% | – |
| CC1(C)SC2C(NC(=O)[C@H](NC(=O)N3CCNC3=O)c3ccccc3)C(=O)N2C1C(=O)O (stereo not given in full) | 0% | – |
| Nc1ncnc2c1ncn2[C@@H]1O[C@H](CO)C[C@H]1O | -29.5% | – |
| COc1ccc(NC(=O)N2CCc3c2ccc2ccccc32)cc1N1CCN(C)CC1 | 114% | – |
| CC(=O)N1c2ccc(-c3ccc(C(=O)O)cc3)cc2C(Nc2ccc(Cl)cc2)CC1C (stereo not given) | – | 20 µM (active) |
